# The supplement of paper PMC11060735
# Values joined by “and” are separate entries in the source; they are usually repeats but may differ in a detail not shown here. Equal values may be shown once. ± gives the standard deviation of the averaged measurements. In all, about 1,800 compounds were measured (“GFP- (p16Ink4a-) cell count relative to negative-control wells”: median about 0.99, lowest 2% from about 0.5 on). The full list was thinned out, with the lowest values kept by preference.
# Test system: mouse p16Ink4a+/- lung fibroblasts (INKBRITE, bleomycin-injured)
# Test: GFP- (p16Ink4a-) cell count relative to negative-control wells (fold of vehicle); higher = more p16Ink4a- cells surviving
# Settings: 1 µM; 3 days
row,SMILES,GFP-
1,CCOC(=O)C1=C(C)N=C(C)/C(=C(/O)OCC)C1c1ccccc1/C=C/C(=O)OC(C)(C)C (stereo not drawn) [Lacidipine],1.08
2,Cc1[nH]c2ccccc2c1CCNC(=O)c1cccs1 [N-[2-(2-methyl-1H-indol-3-yl)ethyl]thiophene-2-carboxamide],1.11
3,CC(=O)O[C@]1(C(C)=O)CC[C@H]2[C@@H]3C[C@H](C)C4=CC(=O)C=C[C@]4(C)[C@@]3(F)[C@@H](O)C[C@@]21C [Fluorometholone Acetate],1.14
4,CC(C)(C)Cn1c(N)nc2ccc(-c3[nH]c(C(C)(C)C)nc3-c3ccc(F)cc3)nc21,0.974
5,CN1CCN(S(=O)(=O)c2ccc(-c3cnc(N)c(C(=O)Nc4cccnc4)n3)cc2)CC1,0.998
6,Cc1ccc(Cl)cc1N(CC(=O)Nc1c(F)cccc1F)S(C)(=O)=O,1.06
7,O=C1c2c(O)ccc(O)c2C(=O)c2c(NCCNCCO)ccc(NCCNCCO)c21 [Mitoxantrone],0.503
8,N=C(N)Nc1ccc(C(=O)Oc2ccc3cc(C(=N)N)ccc3c2)cc1 [Nafamostat],1.16
9,C[C@@H]1CN(c2c(F)c(N)c3c(=O)c(C(=O)O)cn(C4CC4)c3c2F)C[C@H](C)N1 [Sparfloxacin],1.02
10,FC(F)c1nc2ccccc2n1-c1nc(N2CCOCC2)nc(N2CCOCC2)n1,0.711
11,CNCc1ccc(-c2[nH]c3cc(F)cc4c3c2CCNC4=O)cc1 [Rucaparib],0.817 ± 0.037
12,CN(C)c1ccc(C(=C2C=CC(=[N+](C)C)C=C2)c2ccc(N(C)C)cc2)cc1 [Gentian Violet],0.494
13,CC(C(=O)O)c1ccc2c(c1)Cc1cccnc1O2 (stereo not drawn) [Pranoprofen],1.17
14,Cc1ccc(Nc2nccc(N(C)c3ccc4c(C)n(C)nc4c3)n2)cc1S(N)(=O)=O [Pazopanib],0.999 and 1.07
15,C=CCc1cccc(/C=N/NC(=O)CN2CCN(Cc3ccccc3)CC2)c1O,0.654
16,O=C1c2cccc(O)c2C(=O)c2c(O)cc(CO)cc21 [Aloe-emodin],1.13
17,Cc1cc(CN2CCN(c3c(Br)cnc4[nH]c(-c5ccc(N6CCN(C)CC6)cc5)nc34)CC2)no1,0.664 ± 0.17
18,Sc1ncnc2[nH]cnc12 [Mercaptopurine],1.05
19,Cc1c(OCC(F)(F)F)ccnc1C[S@@](=O)c1nc2ccccc2[nH]1 [Dexlansoprazole],0.956
20,OC[C@@H](O)CN1CCN(c2ccccc2)CC1 [Levodropropizine],1.05
21,COc1cc(N2CCC(N(C)C)CC2)ccc1Nc1ncc(Cl)c(Nc2ccccc2P(C)(C)=O)n1,1.08
